The full list was thinned out, with hits kept by preference.
TDP-43 tox inh: rescues yeast from TDP-43 toxicity; yeast TDP-43 toxicity rescue, BacTiter-Glo growth, 24 h; Potency, µM (series often up to 46.1 µM), hits mostly activators; hit rate 0.45% among 45,000; AID 1347073; active = well fitted activation curve with a large enough effect; note: nearly all actives have a fitted effect of over 55% in size
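TDP-43-expressing yeast, pregrown in raffinose, seeded at OD600 0.02 in galactose medium with compound for 24 hr at 30 deg C. Growth read by BacTiter-Glo luminescence, so rescue of toxicity appears as activation.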
Hits are given with their value; 0 = inactive.

SMILES	TDP-43 tox inh
CCCN1C(=O)S/C(=C/c2ccc(N3CCOCC3)o2)C1=O	0
COc1ccc(CNC(=O)CSc2cc(=O)n(C)c3ccccc23)cc1	0
CC(C)CNC(=O)COc1ccccc1[N+](=O)[O-]	0
COc1ccc(NC(=O)Cn2nnc(-c3nc(-c4ccncc4)no3)c2N)cc1OC	0
CCCCn1c(=O)nc2n(-c3ccc(F)cc3)c3ccccc3cc-2c1=O	0
COc1ccc(Br)cc1CNC(=O)C1CCN(c2nnc(-n3cccc3CNc3ccc(C)cc3)s2)CC1	0
CCc1c(C)nc2nncn2c1Nc1cccc(C)c1	0
Cc1cc(C)c(NC(=O)Cn2nnc(-c3nc(-c4ccncc4)no3)c2N)c(C)c1	0
Cc1cccc(C2c3[nH]c4ccccc4c3CCN2Cc2ccc(C)s2)n1 (stereo not given)	0
C(=N\n1cnnc1)/c1ccc(-c2ccccc2)cc1	11.2µM
CCOC(=O)CSc1nc2sc3c(c2c(=O)n1Cc1ccccc1)CC(C)CC3 (stereo not given)	0
CN1CCN(c2ccc([N+](=O)[O-])cc2C(=O)c2ccccc2)CC1	0
C[n+]1cccc2c(Br)ccc([O-])c21	0
O=C(Nc1ccc(Br)cn1)c1cccc(-c2cc3ccccc3oc2=O)c1	0
COc1cc(Cl)c(NC(=O)CN2C(=O)c3cccnc3Sc3ccccc32)c(OC)c1	0
COc1ccccc1NC(=O)N1CC=C(c2c[nH]c3ccccc23)CC1	0
O=C(CCl)Nc1cccc(-c2cnc3ccccc3n2)c1	12.6µM
COCCNC(=S)N/N=C(\C)c1cccc(C(F)(F)F)c1	0
CCc1nn(CC(=O)NCc2cccc(OC)c2OC)c(=O)c2cc3occc3n12	0
COc1ccc(-c2csc3ncnc(N4CCN(c5ccccc5OC)CC4)c23)cc1	14µM
Cc1nn(CC(=O)NCc2ccccc2Br)c(=O)c2cc3occc3n12	0
O=C(Cc1cccs1)Nc1nc2ccccc2s1	16µM
Cc1c(C(=O)O)oc2c1-c1nn(Cc3ccccc3Cl)cc1CC2	11µM
COc1ccc(NC(=O)c2ccc(NC(=O)C3COc4ccccc4O3)cc2)c(OC)c1 (stereo not given)	0
CSc1ccccc1C(=O)Nc1ccc2c(c1)CCC2	0
SMILES	TDP-43 tox inh
Cc1cccc(C)c1OCCOC(=O)c1n[nH]c2ccccc12	14µM
O=C(N/N=C/c1ccccc1O)NC12CC3CC(CC(C3)C1)C2	0
COc1ccc(NC(=O)c2cc(S(=O)(=O)NCC3COc4ccccc4O3)ccc2F)cc1 (stereo not given)	25.1µM
COCCNC(=S)N/N=C(\C)c1cc2ccccc2o1	13µM
CC1CC(OC(=O)c2ccccc2C(=O)c2ccc(Cl)cc2)C(=O)O1 (stereo not given)	0
COCc1cc(C)n(CC(=O)Nc2ccc(N3CCOCC3)c(Cl)c2)c(=O)c1C#N	0
Cc1cccc(NC(=O)CSc2nnc(NC(=O)C3CC3)s2)c1C	0
Cc1cc(NC(=O)c2ccc(COc3ccccc3Cl)o2)no1	0
Cc1ccc(NC(=S)N2CCN(C(=O)c3ccccc3)CC2)c(C)c1	0
COc1ccccc1N1CCN(C(=O)c2ccc3[nH]c4c(c3c2)CCCC4)CC1	17.8µM
COC(=O)N/N=C/c1ccccc1OCCOc1ccc(OC)cc1	0
CCOC(=O)c1ccc(N2C(=O)CC(N3CCN(Cc4ccccc4)CC3)C2=O)cc1 (stereo not given)	0
CCOc1ccc(CCNCc2c(C(=O)O)n(Cc3ccc(C)cc3)c3cc(OC)ccc23)cc1	0
CC(C)c1ccc(/C=C/C(=O)NCCC2=CCCCC2)cc1	0
CCOC(=O)CN1C(=O)c2cccnc2Oc2ccccc21	0
CC(C)CCNC(=O)Nc1ccc2c(c1)N(Cc1ccccc1)C(=O)c1ccccc1S2	0
Cc1ccc(/C=C/C(=O)OCn2nnc3ccccc3c2=O)o1	14.1µM
Cc1ccc(C)c(CN2C(=O)c3ccccc3S(=O)(=O)c3ccc(C(=O)NCCC4=CCCCC4)cc32)c1	0
O=C(Nc1ccc(Oc2cccnc2)cc1)c1ccccc1Cl	0
Cc1ccc(-n2c(C)cc(/C=N/NC(N)=S)c2C)cc1	14.1µM
CCc1c(C)c2ccc(O)c(CN3CCN(c4ccccc4)CC3)c2oc1=O	0
O=C(Nc1nnc(N2CCCCCC2)s1)Nc1ccccc1C(F)(F)F	0
COc1cccc(C(C)(O)c2nc(-c3ccc(OC)nc3)cs2)c1 (stereo not given)	17.8µM
Cc1cc[n+](CC(=O)Nc2nc3ccccc3s2)cc1	0
COc1cc(OC)cc(C(=O)N2CCC(N3CCN(c4ccccc4OC)CC3)CC2)c1	0
COc1ccc(C(C)(O)c2nc(-c3ccc4c(c3)OCO4)cs2)cc1 (stereo not given)	12.6µM
O=C(N/N=C/c1ccc(OC(F)F)cc1)C1=COCCO1	0
O=C(COC(=O)c1c(Cl)ccc(Cl)c1Cl)NCC1CCCO1 (stereo not given)	14µM
O=C(O)c1cc(-c2ccc(/C=N/NC(=S)Nc3ccccc3)o2)ccc1Cl	0
Cc1ccc(NCc2cccn2-c2nnc(N3CCC(C(=O)NCc4ccc(F)cc4)CC3)s2)cc1	0
